Assay results from PubChem BioAssay AID1159580 (chemical genetic matrix, 2015).
About 2,000 (36%) of roughly 5,500 compounds were called active. Roughly 18% stayed inconclusive and do not appear here. Rule as the data show it: active = normalized growth mostly below about 0.91 (no sharp cut-off); inconclusive = no clear call, values can overlap the other calls; inactive = mostly above about 0.92. The list shows a part of the results.

Assay: chemical genetic growth profiling, strain panel (AID 1159580);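 also: tested at 20 µM; growth read once vehicle control cultures reached saturation at 30 °C; 1 = growth at the plate median or of vehicle wells; lower values mean less growth of the strain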
Settings: S. cerevisiae deletion strains, growth OD

Measured: normalized growth

C=C1C(=O)OC2CC1C(OC(C)=O)C/C(C)=C/CC/C(C)=C/CC[C@]2(C)O (stereo partly specified)
inactive: locus YAL013W, strain DEP1, hits give low values 0.999 | locus YAL021C, strain ccr4, hits give low values 0.964 | locus YAL026C, strain drs2, hits give low values 0.987 | locus YAL030W, strain snc1, hits give low values 0.984 | locus YBL061C, strain skt5, hits give low values 1.01 | locus YBR009C, strain hhf1, hits give low values 1.01 | locus YBR021W, strain FUR4, hits give low values 1.03 | locus YBR023C, strain chs3, hits give low values 1.01 | locus YBR171W, strain sec66, hits give low values 0.994 | locus YBR229C, strain ROT2, hits give low values 1.02 | locus YBR231C, strain swc5, hits give low values 1.01 | locus YBR279W, strain paf1, hits give low values 0.996 | locus YCL011C, strain gbp2, hits give low values 1 | locus YCL016C, strain dcc1, hits give low values 1 | locus YCL029C, strain bik1, hits give low values 1.02 | locus YCL061C, strain MRC1, hits give low values 0.993 | locus YCL069W, strain vba3, hits give low values 0.987 | locus YCR088W, strain abp1, hits give low values 0.991 | locus YDL005C, strain med2, hits give low values 0.992 | locus YDL035C, strain GPR1, hits give low values 1.01 | locus YDL040C, strain nat1, hits give low values 0.981 | locus YDL074C, strain BRE1, hits give low values 1 | locus YDL101C, strain DUN1, hits give low values 1.01 | locus YDL185W, strain tfp1, hits give low values 1.02 | locus YDL192W, strain arf1, hits give low values 1 | locus YDR001C, strain nth1, hits give low values 0.982 | locus YDR069C, strain doa4, hits give low values 1.01 | locus YDR101C, strain arx1, hits give low values 1.03 | locus YDR137W, strain rgp1, hits give low values 0.935 | locus YDR150W, strain NUM1, hits give low values 1 | locus YDR159W, strain sac3, hits give low values 1.03 | locus YDR162C, strain NBP2, hits give low values 1.02 | locus YDR195W, strain ref2 1.02 | locus YDR297W, strain sur2, hits give low values 0.997 | locus YDR318W, strain mcm21, hits give low values 1 | locus YDR334W, strain swr1, hits give low values 1.01 | locus YDR335W, strain msn5, hits give low values 0.985 | locus YDR388W, hits give low values 1.01 | locus YDR392W, strain spt3, hits give low values 0.977 | locus YDR502C, strain sam2, hits give low values 1.03 | locus YEL003W, strain gim4, hits give low values 1.01 | locus YEL037C, strain rad23, hits give low values 0.99 | locus YEL061C, strain CIN8 (second series), hits give low values 0.994 | locus YEL061C, strain CIN8, hits give low values 1.02 | locus YER015W, strain faa2, hits give low values 1 | locus YER016W, strain bim1, hits give low values 0.992 | locus YER110C, hits give low values 1.02 | locus YER111C, strain swi4, hits give low values 0.995 | locus YER155C, strain BEM2 (second series), hits give low values 1.03 | locus YER155C, strain BEM2, hits give low values 1 | locus YER167W, strain BCK2, hits give low values 1.01 | locus YFR010W, strain ubp6, hits give low values 0.995 | locus YGL078C, strain dbp3, hits give low values 1.01 | locus YGL086W, strain mad1, hits give low values 1.02 | locus YGL167C, strain pmr1, hits give low values 0.988 | locus YGL173C, strain kem1, hits give low values 1.01 | locus YGL227W, strain vid30, hits give low values 0.989 | locus YGL240W, strain doc1, hits give low values 1.02 | locus YGL248W, strain PDE1, hits give low values 1.02 | locus YGL253W, strain hxk2, hits give low values 0.923 | locus YGR135W, strain pre9, hits give low values 1 | locus YGR252W, strain gcn5, hits give low values 1.01 | locus YHR013C, strain ard1, hits give low values 0.979 | locus YHR027C, strain rpn1, hits give low values 0.99 | locus YHR030C, strain SLT2, hits give low values 1.02 | locus YHR079C, strain IRE1 (second series), hits give low values 1.01 | locus YHR094C, strain hxt1, hits give low values 1.01 | locus YHR129C, strain ARP1, hits give low values 1.01 | locus YHR142W, strain chs7, hits give low values 1.01 | locus YHR200W, strain rpn10, hits give low values 1.02 | locus YIL066C, strain RNR3, hits give low values 1.01 | locus YIL073C, strain SPO22, hits give low values 0.983 | locus YIL125W, strain kgd1, hits give low values 1.01 | locus YIR030C, strain dcg1, hits give low values 1.01 | locus YJL092W, strain hpr5, hits give low values 0.988 | locus YJL095W, strain BCK1 (second series), hits give low values 0.998 | locus YJL095W, strain BCK1, hits give low values 1 | locus YJL115W, strain asf1, hits give low values 0.982 | locus YJL129C, strain trk1, hits give low values 1.01 | locus YJL134W, strain LCB3, hits give low values 1 | locus YJL154C, strain vps35, hits give low values 0.982 | locus YJL164C, strain tpk1, hits give low values 0.981 | locus YJL166W, strain qcr8, hits give low values 1 | locus YJL168C, strain set2, hits give low values 1.03 | locus YJL187C, strain SWE1 (second series), hits give low values 1.01 | locus YJL187C, strain SWE1, hits give low values 0.978
